Source: PubChem BioAssay (EPA / NIEHS)
Active and inactive are the calls of the source. The calls were made as follows: active = hit-call score of the fitted dose curve at least 0.9, where 1 is the maximum; inactive = score below 0.9.

Assays:
[1] = ATG_E_Box_CIS: Attagene CIS-FACTORIAL HepG2 Assay for human Enhancer Box (E-box) (AID 2282936); settings: HepG2 E-box cis-reporter transcription, actives raise or lower the signal
How it was run: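 Fluorescent reporter fragments separated by capillary electrophoresis gave the signal; mRNA came from HepG2 cells transfected with cis-element reporters and treated 24 h. Curves fitted bidirectionally relative to DMSO controls.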

[2] = ATG_M_61_CIS: Attagene CIS-FACTORIAL HepG2 Assay for M61 Transcription Factor (Internal Marker) (AID 2282937); settings: HepG2 Attagene CIS-FACTORIAL M61 internal marker reporter; actives raise or lower the signal
How it was run: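 Endogenous transcription factor activity in HepG2 is read through transiently transfected cis-element reporter units. After 24 h dosing, RNA undergoes reverse transcription, PCR and primer extension with 6-FAM before capillary electrophoresis; DMSO-referenced bidirectional fit.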

[3] = ATG_EGR_CIS: Attagene CIS-FACTORIAL HepG2 Assay for human Early Growth Response 1 (EGR1) (AID 2282938); settings: HepG2 Attagene CIS-FACTORIAL EGR reporter mRNA; actives raise or lower the signal
How it was run: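 Activity is taken as induction or loss of reporter mRNA versus DMSO, fitted bidirectionally. Transcripts from cis-regulated reporter units in transiently transfected HepG2 were measured after 24 h by RT-PCR with capillary electrophoresis.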

[4] = ATG_M_19_CIS: Attagene CIS-FACTORIAL HepG2 Assay for M19 Transcription Factor (Internal Marker) (AID 2282939); settings: HepG2 Attagene CIS-FACTORIAL M19 internal marker reporter; actives raise or lower the signal
How it was run: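 Transfect HepG2 with MRTU reporter library → dose chemical, 24 h → isolate total RNA, reverse-transcribe with oligo(dT) → PCR, 6-FAM label, HpaI cut (2 h, 37 C) → capillary electrophoresis. Bidirectional fit vs DMSO.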

[5] = ATG_Ets_CIS: Attagene CIS-FACTORIAL HepG2 Assay for human Erythroblast Transformation Specific (ETS) (AID 2282941); settings: HepG2 ETS cis-reporter transcription, actives raise or lower the signal
How it was run: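 RT-PCR/capillary electrophoresis fluorescence read-out of reporter mRNA; HepG2 transient multi-reporter transfection; 24 h compound exposure; gain or loss of signal fitted bidirectionally relative to DMSO.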

[6] = target: Hepatocyte nuclear factor 3-beta (Homo sapiens) (UniProt Q9Y261); assay: ATG_FoxA2_CIS: Attagene CIS-FACTORIAL HepG2 Assay for human Forkhead box A2 (FOXA2) (AID 2282942); settings: HepG2 cis-reporter transcription factor activity, 24 h; actives raise or lower the signal
Hepatocyte nuclear factor 3-beta (Homo sapiens), sequence (Q9Y261 whole entry, looked up): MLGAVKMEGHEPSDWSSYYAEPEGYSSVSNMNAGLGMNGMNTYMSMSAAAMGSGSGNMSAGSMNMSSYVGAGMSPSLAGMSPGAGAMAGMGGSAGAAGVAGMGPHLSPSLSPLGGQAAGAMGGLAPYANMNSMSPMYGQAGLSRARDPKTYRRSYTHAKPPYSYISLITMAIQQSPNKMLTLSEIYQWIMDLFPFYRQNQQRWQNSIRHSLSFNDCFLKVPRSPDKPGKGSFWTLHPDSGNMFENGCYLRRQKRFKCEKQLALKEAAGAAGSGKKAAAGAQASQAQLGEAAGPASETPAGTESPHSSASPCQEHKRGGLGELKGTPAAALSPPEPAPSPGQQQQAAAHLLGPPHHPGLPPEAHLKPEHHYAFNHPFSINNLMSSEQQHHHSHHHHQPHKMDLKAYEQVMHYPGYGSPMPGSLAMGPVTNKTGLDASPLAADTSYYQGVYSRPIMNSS
How it was run: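 Reporter transcript induction is measured by fluorescence after capillary electrophoresis of RT-PCR products from HepG2 cells exposed 24 h. Cis-regulated reporter units report endogenous factor activity; curves fitted both directions against DMSO.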

[7] = ATG_FoxO_CIS: Attagene CIS-FACTORIAL HepG2 Assay for human Forkhead box O (FoxO) (AID 2282943); settings: HepG2 Attagene cis-reporter, FoxO element, mRNA; actives raise or lower the signal
How it was run: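 HepG2, transient MRTU transfection (cis element, endogenous TFs). Dose 24 h. TriZol RNA → oligo(dT) RT → PCR → 6-FAM primer extension → HpaI cut → CE. Gain/loss vs DMSO.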

[8] = ATG_GLI_CIS: Attagene CIS-FACTORIAL HepG2 Assay for human Zinc Finger Protein GLI1 (AID 2282945); settings: HepG2, Attagene cis-factorial reporter mRNA, GLI element; actives raise or lower the signal
How it was run: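 Bidirectional curve fits relative to DMSO, using reporter mRNA levels from RT-PCR plus capillary electrophoresis. Cells were HepG2 transiently carrying cis-regulated reporter constructs, harvested 24 h after dosing.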

[9] = ATG_GATA_CIS: Attagene CIS-FACTORIAL HepG2 Assay for human GATA Binding Protein (AID 2282944); settings: HepG2 GATA cis-element reporter, Attagene multiplex mRNA; actives raise or lower the signal
How it was run: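 Transient MRTU transfection, HepG2, 24 h compound exposure. Total RNA → oligo(dT) RT → PCR → 6-FAM primer extension → HpaI cut → CE. Bidirectional fit vs DMSO.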

[10] = ATG_ERE_CIS: Attagene CIS-FACTORIAL HepG2 Assay for Estrogen Response Element (ERE) (AID 2282940); settings: HepG2 ERE cis-reporter, Attagene RNA transcript; actives raise or lower the signal
How it was run: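 Transient MRTU transfection of human HepG2; cis-element promoters; 24 h dosing; total RNA → RT (oligo dT) → PCR → 6-FAM primer extension → HpaI digest → CE fluorescence. Bidirectional fit, DMSO baseline.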

Measured: AC50

O=C[C@H](O)[C@H](O)[C@H](O)CO
inactive: [1] | [2] | [3] | [4] | [5] | [6] | [7] | [8]

O=C1CCCCCCCCCCCCCCO1
inactive: [1] | [2] | [3] | [4] | [5] | [7] | [9] | [8]

CC[C@]12CCCN3CCc4c(n(c5ccccc45)[C@@](O)(C(=O)OC)C1)[C@@H]32
inactive: [1] | [2] | [3] | [4] | [5] | [6] | [7] | [8]

C=CC(=O)NCOCC(C)C
inactive: [1] | [2] | [3] | [4] | [5] | [7] | [9] | [8]

CC(C)=CCC[C@](C)(O)[C@@H]1CC=C(C)CC1
inactive: [1] | [2] | [3] | [4] | [5] | [7] | [9] | [8]

COc1ccc(Cl)cc1C
inactive: [1] | [2] | [3] | [4] | [7] | [9] | [8]

Clc1ccc(Cl)c(Cl)c1Cl
inactive: [1] | [2] | [3] | [4] | [6] | [7] | [9] | [8]

Cc1cccc(C)c1[N+](=O)[O-]
inactive: [1] | [2] | [3] | [4] | [6] | [7] | [9] | [8]

CCCCCCOC(=O)CC
inactive: [1] | [2] | [3] | [10] | [6] | [7] | [9] | [8]

CCC/C=C/C=O
inactive: [1] | [2] | [3] | [4] | [7] | [9] | [8]

CCCCCCCCCCCCCCCC(=O)O
inactive: [1] | [2] | [3] | [4] | [6] | [7] | [8]

Cc1cccc(C)c1C
inactive: [1] | [2] | [3] | [4] | [6] | [7] | [8]

CCC(C(=O)NC(N)=O)c1ccccc1 (stereo not drawn)
inactive: [1] | [2] | [3] | [10] | [5] | [6] | [7] | [9] | [8]

CCCCCCC#CC(=O)OC
inactive: [1] | [2] | [3] | [5] | [6] | [7] | [9] | [8]

CN(C)c1ccc(O)c2c1C[C@H]1C[C@H]3[C@H](N(C)C)C(=O)C(C(N)=O)=C(O)[C@@]3(O)C(=O)C1=C2O
inactive: [1] | [2] | [3] | [10] | [5] | [6] | [7] | [9] | [8]

C#C[C@]1(O)CC[C@H]2[C@@H]3CCC4=Cc5oncc5C[C@]4(C)[C@H]3CC[C@@]21C
active: [1] 53.8 µM | [3] 21.9 µM | [10] 830 nM | [5] 26.1 µM | [7] 60.4 µM | [9] 54.6 µM
inactive: [2] | [6]

O=C(O)CCCCCCCCCCC(=O)O
inactive: [1] | [2] | [3] | [4] | [6] | [7] | [9] | [8]

CCCCCCCCCCCCCOS(=O)(=O)O
inactive: [1] | [2] | [3] | [6] | [7] | [9] | [8]

CCCc1c(OCCCOc2ccc(OCC(=O)O)cc2)ccc(C(C)=O)c1O
inactive: [1] | [2] | [5] | [6] | [7] | [9] | [8]
active: [3] 31.8 µM | [10] 365 nM

CCC(O)CO (stereo not drawn)
inactive: [1] | [2] | [3] | [10] | [5] | [6] | [7] | [9]

CC(=O)[C@H]1CC[C@H]2[C@@H]3CC=C4C[C@@H](O)CC[C@]4(C)[C@H]3CC[C@]12C
inactive: [1] | [2] | [3] | [5] | [6] | [7] | [9] | [8]
active: [10] 2320 nM

CC(=O)Nc1ccc(C)cc1C
inactive: [1] | [2] | [3] | [6] | [7] | [9] | [8]

CC(C)OP(=O)(CP(=O)(OC(C)C)OC(C)C)OC(C)C
inactive: [1] | [2] | [3] | [10] | [5] | [6] | [7] | [9] | [8]

Cc1ccccc1C=O
inactive: [1] | [2] | [3] | [10] | [6] | [7] | [9] | [8]

Clc1ccc2c(c1)C(N1CCNCC1)=Nc1ccccc1O2
active: [3] 26.6 µM
inactive: [1] | [2] | [10] | [5] | [6] | [7] | [8]

NNc1nc(-c2ccc(N)cc2)cs1
inactive: [1] | [2] | [3] | [10] | [5] | [6] | [7] | [9] | [8]
